# Results from PubChem BioAssay (Tox21).
# Where “and” joins values, the source holds several entries; their conditions need not be identical. Identical values can stand only once. Results filed as inconclusive are left out. Calls of active or inactive are those of the source. The call rests on the fitted dose curve; in most records, active means well fitted activation curve with a large enough effect in the repeat runs; inconclusive means weak or mixed curves; inactive means flat fitted curve, though single readings scatter.
# Assay: A CellTox Green Cytotoxicity Assay to monitor cytotoxicity in HepG2 cells - 32 hour (AID 1224883); further: nearly all actives have a fitted effect of over 50% in size
# Conditions: CellTox Green fluorescence; series mostly up to 76.8 µM; cytotoxicity increase: at the top concentration
# Text: National Center for Advancing Translational Sciences [NCATS]
# NIH Chemical Genomics Center [NCGC]
# U.S. Environmental Protection Agency [EPA]
# National Institutes of Environmental Health Sciences [NIEHS]
# National Toxicology Program [NTP]
# Cell-based models are critical for drug discovery. Determining the natural cytotoxic effects resulting from test compounds is an essential research activity. A CellTox Green Cytotoxicity Assay to monitor cytotoxicity in real time of continues cell culture during 40 hours of the compound treatment was used to screen Tox21 10K library compounds in HepG2 cells. CellTox Green Cytotoxicity Assay is a nonlytic, homogeneous, biofluorescent method to measure cytotoxicity in cell culture after experimental manipulation. The assay system uses a proprietary asymmetric cyanine dye that is excluded from viable cells but preferentially stains the dead cell's DNA. […] Viable cells produce no appreciable increases in fluorescence. Therefore, the fluorescence signal produced by the binding interaction with dead cell DNA is proportional to cytotoxicity.
# The mixture of HepG2 cell suspension and reagents were dispensed at 600cells/6 ul/well in 1536-well tissue culture treated black solid bottom plates using a Multidrop dispenser. After the assay plates were incubated at a 37 C/5% CO2 incubator for 5 hours, 23 nL of compounds dissolved in DMSO, positive and negative controls was transferred to the assay plate by a pintool work station. The plates were incubated at 37 C for 40 hours. The fluorescence intensity were measured at 0h, 8h, 16h, 24h, 32h and 40h time points using ViewLux plate reader during compound treatment.
# On the % scale 0 is the no-effect control and ±100 the full control effect; potency means the concentration at half of the fitted maximal effect.
SMILES,cytotoxicity increase,Potency
O=C(CBr)Nc1ccc(Cl)cc1C(=O)c1ccccc1F,0.243% [at 35.3 µM] (inactive),
ClCCCCBr,-15.4% (inactive),
O=C1C(=O)c2cccc3cccc1c23,12% (inactive),
C=CC(=O)OCC(C)C,-13.7% (inactive),
CC(O)(CS(=O)(=O)c1ccc(F)cc1)C(=O)Nc1ccc(C#N)c(C(F)(F)F)c1 (stereo not given),-2.47% [at 35.3 µM] (inactive),
COC1=CC(=O)O[C@@H](CCc2ccccc2)C1,-1.19% (inactive),
CCCCCCC#N,1.3% (inactive),
CCCC(Cn1cncn1)c1ccc(Cl)cc1Cl (stereo not given),,49 µM (active)
ClCc1cccc(Cl)c1,-4.49% [at 35.3 µM] (inactive),
O=[N+]([O-])c1cc(C(F)(F)F)cc([N+](=O)[O-])c1Cl,0.833% (inactive),
Clc1cccc2ccccc12,6.14% (inactive),
CC(=O)[C@H]1CC[C@H]2[C@@H]3CC[C@H]4C[C@](C)(O)CC[C@]4(C)[C@H]3CC[C@]12C,-5.01% [at 35.3 µM] (inactive),
C[C@@H]1CC[C@H]2[C@@H](C)C(=O)O[C@@H]3O[C@@]4(C)CC[C@@H]1[C@]32OO4,-4.35% [at 35.3 µM] (inactive),
C=CCOC(C)=O,8.11% (inactive),
[CH3][Sn]([CH3])([Cl])[Cl],19.1% (inactive),
OC(c1ccc(Cl)cc1)(c1ccc(Cl)cc1)c1cccnc1,0.464% (inactive),
CC(C)=CCOc1c2occc2cc2ccc(=O)oc12,-18.3% [at 35.3 µM] (inactive),
[O-][Cl+]O,1.11% (inactive),
C(=NC1CCCCC1)=NC1CCCCC1,,11 µM (active) and 12.3 µM (active)
CC(C)(Cl)[N+](=O)[O-],7.27% (inactive),

SMILES,cytotoxicity increase,Potency
CCCCN=C=O,-0.477% (inactive),
CCOC(=O)[C@]1(c2ccccc2)Oc2ccccc2[C@@H]1N,-4.18% (inactive),
NCC(CC(=O)O)c1ccc(Cl)cc1 (stereo not given),-7.65% [at 0.29 µM] (inactive),
O=C1CN=C(c2ccccc2)c2cc(Cl)ccc2N1CC1CC1,2.99% (inactive),
CCOP(=S)(Oc1ccc([N+](=O)[O-])cc1)c1ccccc1 (stereo not given),-5.8% (inactive),
CCOP(=S)(OCC)Oc1cc(Cl)c(Br)cc1Cl,-7.59% (inactive),
C/C=C/C=O,-8.74% (inactive),
N#Cc1cc(I)c(O)c(I)c1,20.5% (inactive),
OCCCBr,7.87% (inactive),
CCCCNP(N)(N)=S,-14.1% (inactive),
Clc1ccc(C2(Cn3cncn3)CC(Br)CO2)c(Cl)c1 (stereo not given),,34.5 µM (active)
CCCN(CCCl)c1c([N+](=O)[O-])cc(C(F)(F)F)cc1[N+](=O)[O-],-10.6% (inactive),
Clc1cc(Cl)c(Cl)c(Cl)c1,5.48% (inactive),
CCCCN(N=O)C(=N)N[N+](=O)[O-],13% (inactive),
Cc1ccccc1C(=O)Nc1cccc(OC(C)C)c1,1.26% (inactive),
O=C(CBr)OCc1ccccc1,-11.1% (inactive),
CCCCCCCCCCOC(=O)c1ccccc1C(=O)OCCCCCCCCCC,3.66% (inactive),
CCOP(=S)(OCC)Oc1nc(Cl)c(Cl)cc1Cl,17.4% (inactive),
BrCCCCBr,-8.62% (inactive),
Cl/C=C\Cl,2.61% (inactive),
